ROMK primary: modulates human ROMK potassium channel activity; AID 1918; 2% of 130,000 active; B-score at 10 µM; P48048; Tet-inducible ROMK, thallium flux fluorescence; actives lie on both sides;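 active means signal ratio slope over the read window, or its plate-corrected B-score, at least 3 SD from the plate mean, either direction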;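 further: B-score of the F/F0 ratio slope over 7 to 12 s after thallium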
Cl transport mod: modulators of human KCC2 chloride dependent transport; Q9H2X9; KCC2 cells, thallium flux FluoZin-2 fluorescence; B-score of Tl+ flux slope (higher = more flux/activation; lower = inhibition) at 10 µM; 2.2% of 190,000 active; AID 1456;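 active means thallium flux slope and its plate-corrected score both differing from the plate sample mean at a set confidence after two filtering rounds, in either direction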;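 further: slope of fluorescence scaled to starting intensity during 10 to 20 s after thallium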
Target sequence (Q9H2X9 whole entry, looked up): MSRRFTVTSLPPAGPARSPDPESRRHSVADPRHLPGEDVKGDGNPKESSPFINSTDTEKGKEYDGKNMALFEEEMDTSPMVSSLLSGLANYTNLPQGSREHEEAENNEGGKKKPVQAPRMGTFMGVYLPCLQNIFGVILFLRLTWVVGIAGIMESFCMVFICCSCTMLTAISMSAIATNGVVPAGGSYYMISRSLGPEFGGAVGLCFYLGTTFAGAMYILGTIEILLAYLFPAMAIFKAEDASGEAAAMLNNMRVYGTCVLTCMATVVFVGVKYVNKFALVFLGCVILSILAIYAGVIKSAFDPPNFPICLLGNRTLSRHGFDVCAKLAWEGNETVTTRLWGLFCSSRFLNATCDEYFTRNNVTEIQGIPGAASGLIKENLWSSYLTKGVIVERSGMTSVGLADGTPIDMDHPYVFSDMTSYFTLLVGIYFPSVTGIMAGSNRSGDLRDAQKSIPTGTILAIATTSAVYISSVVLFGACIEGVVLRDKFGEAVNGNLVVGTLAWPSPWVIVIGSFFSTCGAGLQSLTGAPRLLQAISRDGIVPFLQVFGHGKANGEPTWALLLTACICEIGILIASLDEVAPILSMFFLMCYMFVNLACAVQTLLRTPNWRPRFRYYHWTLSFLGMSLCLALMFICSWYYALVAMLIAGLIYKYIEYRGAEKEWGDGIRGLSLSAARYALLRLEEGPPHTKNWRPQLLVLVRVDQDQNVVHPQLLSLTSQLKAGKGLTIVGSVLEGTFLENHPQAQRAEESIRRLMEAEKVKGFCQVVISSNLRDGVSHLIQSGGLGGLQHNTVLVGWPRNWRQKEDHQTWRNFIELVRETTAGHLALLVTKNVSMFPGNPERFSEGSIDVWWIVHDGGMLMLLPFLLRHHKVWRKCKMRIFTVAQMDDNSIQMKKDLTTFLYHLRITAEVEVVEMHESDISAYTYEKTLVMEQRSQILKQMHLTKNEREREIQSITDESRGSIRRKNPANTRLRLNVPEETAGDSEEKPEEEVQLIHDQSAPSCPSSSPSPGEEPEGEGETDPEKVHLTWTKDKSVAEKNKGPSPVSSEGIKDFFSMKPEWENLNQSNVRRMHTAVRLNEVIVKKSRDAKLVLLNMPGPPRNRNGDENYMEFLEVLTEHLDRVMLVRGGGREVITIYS
S1P3 antagonist: blocks the human S1P3 receptor. Q99500. CHO S1P3 NFAT-BLA reporter, FRET fluorescence, antagonist mode. inhibition, % at 4.98 µM. 0.27% of 170,000 active. AID 485;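 active means inhibition above the plate cutoff, the mean inhibition of test wells on that plate plus 3 SD, cut at about 28% in these data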;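 further: cells challenged with S1P at its EC80 of 0.8 µM; blue over green emission ratio from cleaved BLA substrate after 4 h stimulation; 0% = S1P-stimulated wells and 100% = unstimulated DMSO-only wells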
RAM inhibit: yeast RAM network inhibition | S. cerevisiae dse1pr::URA3 reporter, 5-FOA growth OD615, 2 d; analog-sensitive cbk1-as2 kinase mutant strain | 1.8% of 190,000 active | inhibition, % at 50 µM;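 active means inhibition above a set limit, 3 SD over mean compound inhibition, cut at about 8.4% in these data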;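 further: 0% = DMSO-only wells with no growth and 100% = 10 µM 1-NA-PP1 full growth; inhibition rescues growth on 5-FOA so higher OD means more RAM inhibition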
S1P4 agonist: agonists of human S1P4 receptor; O95977; S1P4-expressing cell line, agonist reporter assay; activation, % at 4.98 µM; 0.35% of 220,000 active; in the data active means activation above about 11%;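 further: 0% = DMSO vehicle and 100% = reference agonist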
S1P4 antag: human S1P4 receptor antagonism; S1P4-expressing cells, antagonist mode, reporter read-out; 0.26% of 220,000 active; inhibition, % at 4.98 µM; O95977; in the data active means inhibition above about 29%;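 further: 0% = wells stimulated with agonist and 100% = vehicle wells without agonist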
RAM efflux-def: RAM network inhibitors in efflux-deficient yeast; S. cerevisiae efflux-deficient reporter strain, 5-FOA growth OD615, 2 days; AID 1305; max inhibition, %; shares compounds with RAM inhibit; 1,200 tested, under 10 active; call rule not given here;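 further: plate controls were vehicle for no effect and reference inhibitor for full effect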
* hit, by the source's call; · = not tested or not shown. Most compounds without a hit are left out; they make up all but 5.1% or so of the library.

SMILES	ROMK primary	Cl transport mod	S1P3 antagonist	RAM inhibit	S1P4 agonist	S1P4 antag	RAM efflux-def
COC(=O)c1ccccc1NC(=O)Cn1cc2c(n1)CCC(C)C2 (stereo unspecified)	·	-2.8	-12	0	0	-7	·
CCOC(=O)c1c(-c2cccc([N+](=O)[O-])c2)csc1NC(=O)CCCOc1ccccc1	·	0.017	-4	14*	-1	-2	3
O=C(CSc1ncccn1)Nc1ncc(C(F)(F)F)cc1Cl	0.035	0.67	-2	3	-2	-3	·
CC[C@H](C)[C@H](NC(N)=O)C(=O)NCCc1ccc(OC)c(OC)c1	0.36	-1.1	-10	2	-4	7	·
CC1(C)CC(C(CCN(Cc2ccccc2)C(=O)c2ccco2)c2ccc(F)cc2)CCO1 (stereo unspecified)	-1.4	-2.3	-8	12*	0	-19	3
CCc1ccc(OCC(=O)N2c3ccccc3CCc3ccccc32)cc1	-0.28	-1.3	5	18*	2	-5	6
COc1ccc(/C=C/C2=CC(C)(C)NC(=S)N2)cc1OC	1.1	-0.054	-6	0	2	-10	·
O=C(/C=C/c1ccc(O)c(O)c1)c1ccccc1O	-1.6	-0.77	-7	·	0	6	·
CS(=O)(=O)Cc1cc(N2CCCC2)nc(-c2ccccc2)n1	0.09	0.079	-25	0	1	-4	·
CCCCN(CCCC)S(=O)(=O)c1ccc(NC(=O)c2cccs2)cc1	0.86	0.67	·	16*	-1	-15	3
Cn1ccnc1C1CCCCN1Cc1nc(-c2ccc(Cl)cc2)no1 (stereo unspecified)	-0.25	0.48	1	-1	0	-8	·
CCOC(=O)c1ccccc1NC(=O)c1c(O)c2ccccc2n(CC)c1=O	·	-0.25	-11	11*	-2	-12	2
COc1ccc(N(C)S(=O)(=O)c2cccc(C(=O)NCC3CCCCC3)c2)cc1	0.55	-1.6	-5	13*	2	0	2
CCOC(=O)c1c(NC(=O)CSc2ccccc2C(=O)O)sc(C)c1C	1.5	-3.3	-1	4	0	3	·
CCO[C@@H]1OC(C(N)=O)=C[C@H](c2ccc3c(c2)OCO3)[C@H]1CCCO	·	0.48	-10	-1	-1	6	·
C=CCn1c(N2CCN(c3ccc(OC)cc3)CC2)nc2c1c(=O)[nH]c(=O)n2C	0.33	0.066	3	2	0	-11	·
Cc1ccccc1OCCC(=O)Nc1cccc(S(=O)(=O)Nc2ccccc2Cl)c1	-0.78	-0.79	-6	17*	3	3	3
C=CCn1c(=O)c(C(=O)Nc2ccccc2C(=O)OCC)c(O)c2ccccc21	·	-0.73	-4	14*	-2	3	2
Cc1ccc(O)c(C(=O)c2cnc3c(c2)c(C)nn3-c2ccccc2)c1	·	0.74	-5	5	0	-8	·
Cc1ccccc1-c1nnn(CC(=O)Nc2ccc3c(c2)OCCO3)n1	·	-0.78	2	12*	3	2	4
Cc1ccc(N2N=C(c3ccc(F)cc3)CC2c2ccco2)cc1 (stereo unspecified)	-1.1	0.7	-8	12*	3	-6	4
O=S(=O)(Nc1ccc(-c2csc(-c3ccccc3)n2)cc1)c1ccccc1	-0.39	-0.32	-3	13*	0	-5	1
CCSc1ccc(-c2nn(-c3ccccc3)cc2/C=C(/C#N)C(=O)NCCCOC)cc1	·	-1	5	17*	3	-8	5
COc1ccccc1NC(=O)C(Sc1ccccc1)c1ccccc1 (stereo unspecified)	0.055	-0.54	5	11*	2	-11	3
COc1cc2c(cc1NC(=O)C(C)Sc1ccc(C)cc1)oc1ccccc12 (stereo unspecified)	·	·	·	14*	0	-14	4
SMILES	ROMK primary	Cl transport mod	S1P3 antagonist	RAM inhibit	S1P4 agonist	S1P4 antag	RAM efflux-def
CN(C)C(CNC(=O)c1cc(S(=O)(=O)N(C)c2ccccc2)ccc1Cl)c1cccs1 (stereo unspecified)	·	-2.8	7	1	1	-16	·
O=C1Nc2ccccc2/C1=N\N=C\C1=C(N2CCOCC2)C(=C\c2ccccc2)/CC1	·	·	·	13*	-1	4	5
O=C(c1ccco1)N1CCN(c2nc(C(F)(F)F)nc3c2nnn3Cc2ccccc2)CC1	·	0.17	7	4	0	-12	·
Nc1nc(SCC(=O)NCc2ccc(F)cc2)[nH]c(=O)c1NC(=O)c1ccc(Cl)cc1	-0.042	0.12	-2	12*	-1	-14	1
CC(C)C1=NN(C(=O)c2ccccc2)C(O)(C(C)(C)C)C1 (stereo unspecified)	·	1.2	·	0	1	4	·
COc1ccc(Br)cc1C(=O)Nc1ccccc1-c1ccccc1	·	0.56	·	12*	0	-15	3
Cc1cc(C)c(OCCNC(=O)c2ccccc2Sc2ccccc2C#N)c(C)c1	·	-0.86	-9	20*	-1	7	5
CC(=O)C(N=Nc1ccccc1)(Sc1nnc(-c2ccccc2)n1-c1ccccc1)C(C)=O	·	-1.2	·	12*	0	-1	3
CCCCn1nnc(NC(=S)NC(=O)c2ccc(-c3cccc(Cl)c3Cl)o2)n1	·	34*	-25	13*	3	-3	5
CC(Nc1ccc(Cl)c(Cl)c1)C(=O)NN (stereo unspecified)	·	-0.016	-28	·	2	-5	·
COc1cccc(C(=O)Oc2ccccc2/C=C\C(=O)c2cc3ccccc3o2)c1	·	0.54	-10	16*	3	19	8
CC(=O)Oc1ccc(C(=O)O)c(OC(C)=O)c1	·	0.33	-3	·	-2	-6	·
O=S(=O)(c1ccc(Br)s1)N1CCC(Cc2ccccc2)CC1	·	0.15	·	1	1	10	·
COc1ccc2c(c1OC)C(=O)N1N=C(c3ccc(O)cc3)CC21 (stereo unspecified)	·	·	·	1	-4	-6	·
c1ccc(CN(Cc2ccccc2)c2nn[nH]n2)cc1	-0.79	·	-11	2	-1	-19	·
CCOC(=O)c1c(-c2ccccc2)csc1NC(=O)CSc1ccccc1	1.3	-0.064	9	13*	-2	-1	4
CCC(C)c1ccc(NC(=S)NCc2ccccc2OC)cc1 (stereo unspecified)	-0.32	-0.66	15	11*	-1	8	7
Cc1ccc(C2CC(c3cccs3)=NN2C(=O)CSC2=NN3CCCC(=O)N=C3S2)cc1 (stereo unspecified)	·	-0.54	·	3	3	-2	·
O=C(Nc1ccn(Cc2cccc3ccccc23)n1)c1cccnc1	-0.5	-0.9	4	12*	1	-9	2
CC(C)C(c1nnnn1Cc1ccccc1)N(Cc1ccco1)Cc1cccs1 (stereo unspecified)	·	-0.41	49	13*	-1	-4	4
Cc1ccccc1OCCNC(=O)c1ccccc1Sc1ccccc1C#N	·	-3.2	·	14*	-1	-14	2
CCCN1CCC(NCc2cn(C)nc2-c2ccc(Oc3ccccc3)cc2)CC1	·	0.066	0	·	-2	-5	·
